{"source": "PubChem BioAssay (NCI)", "note": "“And” between values parts separate entries of the source, which are not always exact repeats. Identical values can stand only once. The panel holds about 83,000 compounds, 20% with a hit somewhere; the sample as a whole holds those more often.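 96-well plates, one dose, 48 hours. Percent growth reported; active if below 10.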 The source made the active and inactive calls.", "data": [{"test_system": "TK-10 renal", "test": "NCI-60 one-dose screen, 48 h (100 = growth as untreated, 0 = no growth, -100 = all killed)", "conditions": "10 µM unless noted", "protocol": "Growth inhibition of the TK-10 human tumor cell line is measured as a screen for anti-cancer activity. Cells are grown in 96 well plates and exposed to the test compound for 48 hours. Compounds are tested at a single concentration, which is 10^-5 M for most compounds. The reported endpoint is percent growth (GI% or GIPRCNT), where numbers from 0 - 100% represent growth inhibition, and numbers from -100% - 0 represent cell death. For example, a value of 40 represents 60% growth inhibition. A value of 0 means no net growth occurred over the course of the experiment. A value of -40 indicates 40% of cells at the beginning of the experiment died by the end of the experiment. A value of -100 means all cells are dead at the end of the experiment.\nNCI-60 Human Tumor Cell Lines Screen was performed using the standard one-dose NCI protocol, which is described in more detail at https://dtp.cancer.gov/discovery_development/nci-60/default.htm.\nCompounds with GIPRCNT values below 10 were considered active. Activity score was based on GIPRCNT using the following formula: […]\nScore is 0 for GIPRCNT values of 100 or above, 50 for GIPRCNT values of 0, and 100 for GIPRCNT values of -100.", "values": [{"smiles": "N#CCC(=O)c1ccccc1", "growth": "119% (inactive)"}, {"smiles": "COC(=O)C12C3C4C1C1C2C3C41NC(=O)c1csc([C@@H](C[C@H](C(C)C)N(C)C(=O)[C@@H](NC(=O)[C@H]2CCCCN2C)C2CC2)OC(C)=O)n1", "note": "(stereo not given in full)", "growth": "41.2% (inactive)"}, {"smiles": "CC(C)COC(=O)Cc1ccccc1", "growth": "95.3% (inactive)"}, {"smiles": "O=C(O)c1cc([N+](=O)[O-])cc([N+](=O)[O-])c1", "growth": "96.9% (inactive)"}, {"smiles": "CCN1C(=O)CC(=O)N(CC)C1=S", "growth": "105% (inactive)"}, {"smiles": "O=C(O)c1ccccc1N(CCO)CCCl", "growth": "117% (inactive)"}, {"smiles": "O=C(O)c1ccc(=O)[nH]c1", "growth": "94.8% (inactive) and 97.5% (inactive)"}, {"smiles": "C=CC1CN2CCC1CC2C(O)c1ccnc2ccccc12", "note": "(stereo not given)", "growth": "142% (inactive)"}, {"smiles": "COC12CC3C4=CCOC5CC(=O)N6c7ccccc7C1(CCN2C4)C6C53", "note": "(stereo not given)", "growth": "100% (inactive)"}, {"smiles": "CCCCCCCCCCCCCCCC[n+]1ccccc1", "growth": "-74.4% (active)"}, {"smiles": "CC[C@H](C)[C@H](NC(=O)[C@H]1CCCCN1C)C(=O)N(C)[C@H](CCc1nc(C(=O)N[C@@H](Cc2ccccc2)C[C@H](C)C(=O)O)cs1)C(C)C", "growth": "49.4% (inactive)"}, {"smiles": "O=S1(=O)OCCO1", "growth": "98.5% (inactive)"}, {"smiles": "CC1(C)N(Nc2ccccc2)C(=O)C2CCCN21", "note": "(stereo not given)", "growth": "59.6% (inactive)"}, {"smiles": "Oc1ccccc1C=NCCN=Cc1ccccc1O", "growth": "104% (inactive)"}, {"smiles": "C[N+]1(CC#CC[N+]2(C)CCCC2)CCCC1", "growth": "96.3% (inactive)"}, {"smiles": "Nc1nc(=S)nc(N)[nH]1", "growth": "136% (inactive)"}, {"smiles": "COc1cc2c(cc1OC)[C@@H]1C(=O)c3ccc4c(c3O[C@@H]1CO2)C[C@H](C(C)C)O4", "growth": "70.3% (inactive)"}, {"smiles": "COc1ccc(N)cc1OC", "growth": "120% (inactive)"}, {"smiles": "C[C@]12CC[C@H](O)C[C@@H]1CC[C@@H]1[C@@H]2CC[C@]2(C)OC(=O)CC[C@@H]12", "growth": "97.5% (inactive)"}, {"smiles": "O=C1NC(=O)C(=C/C=C/c2ccccc2)C(=O)N1", "growth": "14.8% (inactive)"}, {"smiles": "CCOC(=O)P(=O)(OCC)OCC", "growth": "107% (inactive)"}, {"smiles": "CN(N)/N=N/c1nc[nH]c1[N+](=O)[O-]", "growth": "79.1% [100 µM] (inactive) and 9.85% [100 µM] (active)"}, {"smiles": "CC[C@H](C)[C@H](NC(=O)c1ncccn1)C(=O)N(C)[C@H](C[C@@H](OC(C)=O)c1nc(C(=O)N[C@@H](Cc2ccccc2)C[C@H](C)C(=O)OC)cs1)C(C)C", "growth": "41% (inactive)"}, {"smiles": "CCC(Br)(CC)C(=O)NC(N)=O", "growth": "104% (inactive)"}, {"smiles": "Cc1cc[c-]cc1.Fc1c[c-]c(-c2ccccn2)c(F)c1.[Pt+2].c1ccc([PH+](c2ccccc2)c2ccccn2)cc1", "growth": "75.9% (inactive)"}, {"smiles": "CO[C@@H]([CH2][Hg][O]C(=O)c1ccccc1)[C@@H]([CH2][Hg][O]C(=O)c1ccccc1)OC", "growth": "128% (inactive)"}, {"smiles": "COc1ccc(O)c2c(=O)c3c(OC)cc4c(c3oc12)[C@@H]1C=CO[C@@H]1O4", "growth": "36.8% (inactive)"}, {"smiles": "O=[N+]([O-])c1ccc(P(=O)(O)O)cc1", "growth": "101% (inactive)"}, {"smiles": "NC(=O)Oc1cc(OC(N)=O)cc(N(CCCl)CCCl)c1", "growth": "103% (inactive)"}, {"smiles": "CC(C)c1cccc(C(C)C)c1O", "growth": "116% (inactive) and 94.6% (inactive)"}, {"smiles": "C[C@]12CC[C@@H](OC(=O)N(CCCl)N=O)C[C@@H]1CC[C@@H]1[C@@H]2CC[C@]2(C)C(=O)CC[C@@H]12", "growth": "81.8% (inactive)"}, {"smiles": "O=[N+]([O-])c1ccc(CI)cc1", "growth": "112% (inactive)"}, {"smiles": "CNC(=O)CCl", "growth": "99.9% (inactive)"}, {"smiles": "N#CC(NC(=O)CCl)=C(Cl)Cl", "growth": "-13.1% (active)"}, {"smiles": "C=C1C(=O)OC2CC3(C)OC3C3OC3C3=CC(OC3=O)C12", "note": "(stereo not given)", "growth": "16.7% (inactive) and -22.5% (active)"}, {"smiles": "CCCC1CCCCC12C(=O)NC(=O)NC2=O", "note": "(stereo not given)", "growth": "92.9% (inactive) and 107% (inactive)"}, {"smiles": "COc1cc(C2C3=C(CCCC3=O)N(CCO)c3cc4c(cc32)CCC4)cc(OC)c1OC", "note": "(stereo not given)", "growth": "82.1% (inactive)"}, {"smiles": "CC[C@H](C)[C@H](NC(=O)[C@H]1CCCCN1C)C(=O)N(C)[C@H](C[C@@H](OC(C)=O)c1nc(C(=O)NC23C4C5C2C2C3C4C52C(=O)OC)cs1)C(C)C", "note": "(stereo not given in full)", "growth": "36.7% (inactive)"}, {"smiles": "NC1CN2CCC1CC2", "note": "(stereo not given)", "growth": "98.2% (inactive)"}, {"smiles": "COc1ccn(C)c(=O)c1C#N", "growth": "78.5% (inactive)"}]}]}
